ssDAF-12 act: activates DAF-12 receptor from parasite S. stercoralis; AID 652126; activation, % at 6.8 µM; HEK293 ssDAF-12/GRIP1 lit1-tk-luc reporter, luminescence; % of 3 µM dafachronic acid response; 370,000 tested, 1% active;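 active = activation above the mean over all tested compounds plus 3 SD, cut at about 0.9% in these data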;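 also: 0% = DMSO-only wells and 100% = 3 µM delta7-dafachronic acid wells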
hcDAF12 agonist: H. contortus DAF-12 activation, primary screen. HEK293 hcDAF-12 lit1-tk-luc reporter, luminescence; 0% DMSO, 100% Δ7-dafachronic acid. 370,000 tested, 1.4% active. AID 652067. activation, % at 6.8 µM;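 active = activation above the mean of all tested compounds plus 3 SD, cut at about 5.5% in these data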;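 also: 100% = response to 3 µM Δ7-dafachronic acid high control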
DAX1 inh-1: inhibitors of human orphan nuclear receptor DAX1 (NR0B1); inhibition, % at 6.75 µM; P51843; 340,000 tested, 0.99% active; HEK293 Gal4-DAX1 luciferase reporter, luminescence;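 active = inhibition above the mean over all tested compounds plus 3 SD, cut at about 4.2% in these data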;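 also: 0% = DAX1-transfected cells with DMSO and 100% = empty-vector control cells with DMSO; inhibition shows as a rise in luminescence from relieved DAX1 repression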
Target sequence (P51843 207-470 limits assumed): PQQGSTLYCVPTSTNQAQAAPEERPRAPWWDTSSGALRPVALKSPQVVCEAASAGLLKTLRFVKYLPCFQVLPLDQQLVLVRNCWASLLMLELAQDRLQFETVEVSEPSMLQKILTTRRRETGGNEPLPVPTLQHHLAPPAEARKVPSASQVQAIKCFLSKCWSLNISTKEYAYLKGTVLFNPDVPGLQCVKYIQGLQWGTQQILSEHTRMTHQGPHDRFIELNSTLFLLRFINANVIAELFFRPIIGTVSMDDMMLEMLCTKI
hgDAF12 agonist: hgDAF-12 agonism, primary luciferase screen. HEK293 GAL4-hgDAF12 UAS-luciferase reporter, agonist luminescence; normalized to butyrate control. activation, % at 6.8 µM. 370,000 tested, 1.8% active;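 active = activation above a cutoff set at the mean of all screened compounds plus 3 SD, cut at about 10% in these data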;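 also: 0% = DMSO wells and 100% = sodium butyrate wells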
DAX1 inh-2: DAX1 (NR0B1) inhibition, primary screen | HEK293T StAR-luciferase reporter, SF-1/DAX-1 repression relief | 370,000 tested, 1.1% active | inhibition, % at 6.8 µM;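 active = inhibition above the mean over all tested compounds plus 3 SD, cut at about 3.6% in these data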;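 also: 0% = DAX-1 cells with DMSO and 100% = cells lacking DAX-1 with DMSO; higher inhibition means more luminescence from relief of DAX-1 repression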
Starred values were filed as active, the others as inactive; . = not tested or not shown. A selection: hits, their analogues and other compounds. The true share with any hit is near 4.1%.

SMILES | ssDAF-12 act | hcDAF12 agonist | DAX1 inh-1 | hgDAF12 agonist | DAX1 inh-2
Cc1cc(SCc2ccc(Cl)cc2Cl)nc(=O)[nH]1 | -1 | -1 | 0 | 0 | -1
CC1CCc2nn(CC(=O)NCCN3CCCCC3C)cc2C1 (stereo not given) | -1 | -1 | 5.8* | 5 | 1
O=C(c1cc2ccccc2oc1=O)N(Cc1ccco1)C1CCS(=O)(=O)C1 (stereo not given) | 0 | 5 | 1 | 13* | 1
Cc1cnc(NC(=O)c2cccs2)s1 | 0 | 6.2* | 0 | 12* | 2
Cc1ccc(C(=O)N2CCN(c3ccccc3)CC2)cc1C | -1 | 1 | 0 | 0 | 1
CCC1(CC)NC(=O)N(CC(=O)OCC(=O)Nc2cc(C)ccc2C)C1=O | -1 | -2 | -1 | -1 | -1
c1ccc(-c2ncc(-c3ccn[nH]3)s2)cc1 | 2.0* | 5 | 0 | 22* | 5.4*
Cn1c(-c2ncc(F)cc2F)cc2onc(-c3c(F)cccc3Cl)c2c1=O | 1.3* | 9.3* | 6.4* | 10 | 1
Cc1ccc(NC(=O)CCCC(=O)O)c(-c2nc3ccccc3[nH]c2=O)c1 | 0.9* | 2 | 1 | 0 | 0
Cc1cccc(Cc2nnc(CCC(=O)N(CC3CC3)CC3CCCO3)o2)c1 (stereo not given) | -1 | 2 | 3 | 12* | 0
O=C(Nc1cccc2ccccc12)c1ccco1 | -1 | 2 | . | 0 | -1
N#CCC[C@@H]1CC[C@]2(CCCN(Cc3ccc(Cl)cc3)C2)O1 | -1 | 1 | . | 0 | 0
CC(C)C[C@@H]1COc2cc(N3CCSCC3)ccc2S(=O)(=O)N1C | -1 | -1 | . | 3 | -2
Cc1ccccc1C1=NC(c2ccc(F)cc2F)ON1 (stereo not given) | -1 | -1 | 0 | 2 | 0
Cc1ccc(Sc2ccc(CO)cc2[N+](=O)[O-])cc1 | 11* | -2 | 0 | 3 | 0
CCc1ccc(OCC(=O)Nc2nnc(-c3ccco3)s2)cc1 | 0 | 1 | 0 | -1 | 4.4*
COc1ccc(N2C(=O)[C@@H]3[C@H](C2=O)[C@H]2c4ccccc4C=CN2[C@@H]3C(=O)Nc2ccccc2)cc1 | 1 | 6.1* | 2 | 2 | 0
CC(OC(=O)c1cc[n+]([O-])cc1)C(=O)NCc1ccccc1 (stereo not given) | -1 | 0 | 4.7* | 3 | -1
CCC(C)N(C(=O)c1ccc(CNC(=O)c2cccc(Br)c2)cc1)C(C)CC (stereo not given) | -2 | -2 | . | -4 | -1
O=C(Nc1cccnc1)c1ccc(N2CCCC2)c([N+](=O)[O-])c1 | -1 | 1 | 5.2* | 2 | 0
O=C(CSc1nc2c(cnn2-c2ccccc2)c(=O)[nH]1)NC1CCS(=O)(=O)C1 (stereo not given) | -1 | -1 | 5.7* | -1 | 1
COc1cccc(NC(=O)COC(=O)c2c(F)cccc2Cl)c1 | 0 | 1 | 4.4* | 6 | 1
Cc1cc2nc(-c3ccc[nH]c3=O)n(Cc3ccc(F)cc3)c2cc1C | -1 | 0 | 1 | 1 | 0
O=C(OC12CCCN(C1)/C(=C/c1ccncc1)C2)c1ccccc1 (stereo not given) | -2 | -5 | . | -5 | -3
CCN(C(=O)COC(=O)CNC(=O)C1CCCCC1)c1ccccc1 | 1.0* | -1 | -1 | 1 | 1
SMILES | ssDAF-12 act | hcDAF12 agonist | DAX1 inh-1 | hgDAF12 agonist | DAX1 inh-2
O=C1C(Cl)=C(N2CCCCCC2)C(=O)N1c1ccc(Cl)cc1 | 0 | -1 | 0 | -1 | -1
Cc1[nH]nc2c1C(c1ccccc1)N(Cc1ccccc1)C2=O (stereo not given) | -1 | 0 | . | -2 | -1
COCCNC(=O)c1ccc2ccccc2n1 | 0 | 2 | 1 | 2 | 1
O=C(NC1=NCCS1)c1cc(Cl)ccc1Cl | -1 | 0 | -1 | -1 | 0
COc1ccc(/C=N/NC(=O)CN2CCCc3ccccc32)c(OC)c1 | 0 | 5.8* | 0 | 1 | 0
O=C(OCc1cn(Cc2ccccc2)nn1)N1CCOCC1 | -1 | -2 | . | 2 | 0
COc1ccc(CNC(=O)CN(c2cccc(OC)c2)S(C)(=O)=O)cc1 | -1 | 2 | 1 | -1 | 0
COCCN(CCOC)C(=O)[C@H](CCc1ccccc1)NC(=O)[C@H]1O[C@@H](n2cnc3c(N)ncnc32)[C@H](O)[C@@H]1O | 0 | -1 | . | 0 | -1
COc1cc(CCCN2CCNC[C@@H]2Cc2ccc(O)cc2)cc(OC)c1OC | 1.0* | 0 | 0 | 3 | 1
CCCCC(=O)N/C(N)=N/c1nc2ccccc2o1 | 0 | 1 | 16* | 12* | 1
Nc1ncnc(NCc2ccccc2)c1[N+](=O)[O-] | -2 | 0 | 1 | 7 | -1
CCOC(=O)c1c(C)[nH]c(C2=NNC(=Nc3ccccc3)SC2)c1C | -2 | 2 | 1 | 2 | 0
Cc1cc(/C=C(/C#N)C(=O)Nc2ccccc2)c(C)n1-c1cccnc1 | -1 | 1 | 0 | 11* | 2
O=C(NC(=S)NNC(=O)c1cccs1)c1ccccc1 | 0 | 4 | 1 | 4 | 1
CSc1nc(N)nc2c1ncn2CC(=O)NCc1ccccc1 | 0.9* | 0 | -1 | -2 | -1
CC1CCCC(C)N1S(=O)(=O)c1ccc(Cl)cc1 (stereo not given) | -2 | -2 | 4.7* | -1 | 0
COC(=O)C(C)N1C(=O)S/C(=C/c2cc(C)n(C(C)C)c2C)C1=O (stereo not given) | -1 | 2 | 0 | 12* | 2
COC(=O)c1cccc(NC(=O)c2cccc(-n3cnnn3)c2)c1 | -2 | 0 | -1 | 0 | -2
Cc1cccc(OCC(=O)Nc2cc(C)ccc2O)c1 | 1.1* | 2 | 0 | 2 | -1
Cc1cc2c(s1)c1cnn(Cc3cc(F)c(F)cc3F)c(=O)c1n2C | -1 | -3 | . | 0 | .
Fc1ccc(/C=C\c2nccc3c2[nH]c2ccccc23)cc1 | 0 | 5.6* | -1 | 9 | 1
ClC1(Cl)CC1CSc1nc2ccccc2[nH]1 (stereo not given) | -1 | -1 | 0 | 12* | 3
COc1ccc(/C=N/NC(=O)c2ccccc2O)cc1CN1CCOCC1 | 0 | 6.0* | -1 | 6 | 0
O=[N+]([O-])c1cc(C=NN2CCN(Cc3ccccc3Cl)CC2)ccc1Cl | 0 | 1 | . | 2 | -2
c1ccc(-c2noc(-c3ccncc3)n2)nc1 | -1 | 3 | 1 | 8 | 3.8*
Cc1c(C(C)(C(=O)O)c2c(C)n(C)c3ccccc23)c2ccccc2n1C | 0 | 5.7* | . | 3 | 0
O=C(CCS(=O)(=O)Cc1ccccc1)Nc1ncc([N+](=O)[O-])s1 | 1 | 1 | 0 | 0 | 4.0*
COc1cc(/C=C/c2ccc3cccc(O)c3n2)cc(OC)c1OC | -2 | -5 | -3 | -9 | -1
CN(C(=O)CSc1nnc(-c2ccncc2)n1-c1ccccc1)C1CCS(=O)(=O)C1 (stereo not given) | -1 | 0 | 3 | 4 | 1
COC(=O)NC1c2ccccc2Oc2ccc(C)cc21 (stereo not given) | -1 | -1 | -2 | -3 | 0

Screens: PubChem, The Scripps Research Institute Molecular Screening Center
